Experimental findings from PubChem BioAssay AID651900 (Broad Institute, 2012) are described below.

Structures are written as SMILES. Some of the results follow. Active and inactive are the calls of the source. How the calls were made is not given here.

The nature of the experiment: NIH3T3 cell viability loss – plate reader, cherry-pick, two tests, cytotoxicity control, dose response (AID 651900). To be noted: activity: test 2 concentration series, at 26 µM.

Consider `Cc1nc2nc(SCC(=O)NCc3ccco3)nn2c(C)c1Cc1ccccc1`, for which the activity was -7.64% and the outcome was “inactive”.

Take `COCCNC(=O)C[C@H]1CC[C@@H]2[C@H](COc3ccc(NC(=O)Nc4cccc(F)c4)cc3C(=O)N2C)O1`: the outcome is “inactive”.

In the case of `CC1(C)CC(=O)C=C(c2ccc3ncccc3c2)C1`, the activity was -5.48% and the outcome was “inactive”.

As to `Cn1c(=O)c2c(nc(OCc3cccnc3)n2Cc2ccccc2)n(C)c1=O`, the activity is -10.3% and the outcome was “inactive”.

Take `CS(=O)(=O)N1[C@H](C(=O)NCc2ccncc2)[C@@H](CO)[C@@H]2Cn3c(ccc(C4=CCCCC4)c3=O)[C@@H]21`: the outcome was “inactive”.

Regarding `COc1cc(-c2n[nH]c(=S)n2Cc2ccccc2)cc(OC)c1OC`, the activity came out at 8.41% and the outcome was “inactive”.

As to `O=c1[nH]c(N2CCN(Cc3ccc4c(c3)OCO4)CC2)nc2c1CCCC2`, the activity stood at 6.08% and the outcome was “inactive”.

In the case of `O=C(CSc1n[nH]c(-c2cccnc2)n1)Nc1ccnc2ccccc12`, the activity was -10.2% and the outcome was “inactive”.

Consider `Cc1c2cnn(CC(=O)NCc3ccccn3)c(=O)c2c(C)n1Cc1ccc(Cl)cc1`, for which the activity was 7.63% and the outcome was “inactive”.

As to `CN1c2ccc(-c3ccccc3)cc2[C@H]2[C@H](CCN2C(=O)Cc2ccccn2)[C@H]1CO`, the outcome was “inactive”.

With `Cc1c(OC(C)C(=O)NCC2CCC(C(=O)O)CC2)ccc2c1oc(=O)c1ccccc12` (stereo not given), the activity stood at 1.67% and the outcome is “inactive”.

In the case of `Cc1ccc(Cc2c(C)nc3nc(SCC(=O)NCCN4CCOCC4)nn3c2C)cc1`, the activity was -6.78% and the outcome is “inactive”.

For the molecule `CC(=O)O[C@]1(C(C)=O)CC[C@H]2[C@@H]3C=C(C)C4=CC(=O)CC[C@]4(C)[C@H]3CC[C@@]21C`, the activity was -6.83% and the outcome was “inactive”.

With `CCCOc1ccc2c3c(c(=O)oc2c1OCCC)CCC3`, the activity was -3.77% and the outcome is “inactive”.
